This is a sample that favours compounds with a hit; in the whole collection about 3% have one here.
CF NFkB block = cystic fibrosis NF-kB activation inhibition; inhibition, % at 5 µM; 0.86% of 360,000 active; KKLEB NF-kB-GFP reporter, PAF-induced, GFP fluorescence overnight;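 active = at least 50% inhibition at 5 µM, scaled per plate between neutral and stimulator controls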;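 also: PAF is a Pseudomonas aeruginosa culture filtrate used as stimulus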
KKLEB tox = counter-screen for CF NF-kB inhibitors: cytotoxicity; 0.36% of 360,000 active; KKLEB CF airway cells viability, ATPlite luminescence, overnight; stronger effect = lower value; cells stimulated with P. aeruginosa culture filtrate; activity change (cytotoxicity), % at 5 µM;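 active = corrected activity change at or below -50% at 5 µM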
ABHD5 PLIN5 PPI = inhibitors of human ABHD5-perilipin-5 interaction. inhibition, % at 4 µM. 0.78% of 360,000 active. AID 602281. Split G. princeps luciferase complementation, luminescence, 4 h. Q00G26+Q8WTS1;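 active = inhibition above the mean inhibition across every tested compound plus 3 SD, cut at about 22% in these data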
Target sequence (Q00G26 whole entry, looked up): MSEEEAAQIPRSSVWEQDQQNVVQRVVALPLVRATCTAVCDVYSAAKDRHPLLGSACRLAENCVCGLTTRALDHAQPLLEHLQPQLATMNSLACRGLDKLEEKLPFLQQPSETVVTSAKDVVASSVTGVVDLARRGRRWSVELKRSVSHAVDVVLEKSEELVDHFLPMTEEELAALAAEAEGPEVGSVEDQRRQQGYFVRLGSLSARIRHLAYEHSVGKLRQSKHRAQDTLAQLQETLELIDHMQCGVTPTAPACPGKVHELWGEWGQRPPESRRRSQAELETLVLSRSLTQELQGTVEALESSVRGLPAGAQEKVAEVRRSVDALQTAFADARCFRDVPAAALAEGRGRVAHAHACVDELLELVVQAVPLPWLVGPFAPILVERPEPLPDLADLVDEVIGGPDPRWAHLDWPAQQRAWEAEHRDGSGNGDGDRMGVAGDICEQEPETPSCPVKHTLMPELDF
Target sequence (Q8WTS1 whole entry, looked up): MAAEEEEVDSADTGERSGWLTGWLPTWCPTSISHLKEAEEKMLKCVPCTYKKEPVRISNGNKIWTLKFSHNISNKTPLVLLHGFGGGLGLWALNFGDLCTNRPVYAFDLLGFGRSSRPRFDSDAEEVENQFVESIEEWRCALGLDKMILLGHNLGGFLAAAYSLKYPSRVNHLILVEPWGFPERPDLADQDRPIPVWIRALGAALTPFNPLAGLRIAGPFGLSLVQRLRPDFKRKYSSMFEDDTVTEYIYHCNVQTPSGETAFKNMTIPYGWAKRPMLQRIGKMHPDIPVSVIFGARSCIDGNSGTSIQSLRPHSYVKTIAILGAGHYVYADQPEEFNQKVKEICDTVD
TRPM1 prom inh = MITF TRPM1 promoter inhibition in SK-MEL-5 cells; 0.83% of 330,000 active; inhibition, % at 12.5 µM; SK-MEL-5 TRPM1 promoter luciferase, 24 h;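 active = mean inhibition across replicates of 60% or more, whatever share of single replicates reaches that level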
HIF-2a block = HIF-2a inhibition | 786-0 RCC cells HIF-2a reporter, luciferase luminescence, overnight | inhibition, % at 18.8 µM | AID 624352 | 0.72% of 360,000 active;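 active = inhibition of the luminescence signal of 40% or more relative to plate controls, in a single-dose primary screen at 18.75 µM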
Peg3 prom inh-1 = Peg3 promoter activity inhibition; HeLa PEG-Prom luciferase reporter, luminescence, overnight; inhibition, % at 20 µM; 1.7% of 360,000 active; AID 588405;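 active = inhibition of at least 50% at 20 µM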
Peg3 prom inh-2 = Peg3 promoter inhibition confirmation | shares compounds with Peg3 prom inh-1 | 84% of 1,300 active | inhibition, % at 20 µM | HeLa PEG-Prom luciferase reporter, luminescence, overnight | AID 602417;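 active = at 20 µM dose, 40% or more inhibition averaged across four replicates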
CF NFkB conf = CF NF-kB inhibition confirmation, single concentration. inhibition, % at 5 µM. shares compounds with CF NFkB block. 64% of 1,300 active. KKLEB CF airway cells, PAF-induced NF-kB-GFP fluorescence, overnight; in the data active = inhibition above about 40%;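 also: stimulus PAF is a Pseudomonas aeruginosa filtrate and not platelet activating factor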
ABHD5-PLIN5 conf = confirmation of human ABHD5-PLIN5 interaction inhibitors; shares compounds with ABHD5 PLIN5 PPI; biochemical ABHD5-PLIN5 interaction, luminescence; inhibition, % at 4 µM; 67% of 2,200 active; in the data active = inhibition above about 23%
Mdm2 MdmX conf = Mdm2/MdmX (human) interaction inhibition, confirmed; shares compounds with HIF-2a block; SaOS-2 split-luciferase Mdm2/MdmX complementation, luminescence; inhibition, % at 8 µM; 99% of 740 active; AID 504601;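 active = mean inhibition of the luminescence signal across two replicates at or above 26 percent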
HIF-2a inh conf = confirmation of HIF-2a inhibitors | shares compounds with HIF-2a block | 786-0 RCC cells, HIF-2a luciferase reporter luminescence, overnight | inhibition, % at 18.8 µM | 56% of 1,800 active | AID 651580;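 active = mean inhibition across four replicates of at least 40 percent at the single tested concentration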
HIF-1a counter = counter-screen for HIF-2a inhibitors: HIF-1a inhibition in MiaPaCa-2 cells; shares compounds with HIF-2a block; MiaPaCa-2 HIF-1a luciferase reporter, desferoxamine, overnight; inhibition, % at 18.8 µM; 72% of 1,800 active; AID 651589;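 active = mean inhibition of the reporter signal across four replicates at the single tested dose of 50% or more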
Numbers stand for hits.

For COC(=O)c1cn(NC(=O)c2cc([N+](=O)[O-])ccc2F)c(=O)c2ccccc12 the results were CF NFkB block inactive, KKLEB tox inactive, ABHD5 PLIN5 PPI inactive, TRPM1 prom inh inactive, HIF-2a block inactive, Peg3 prom inh-1 58, Peg3 prom inh-2 66 and Mdm2 MdmX conf 95.
Cc1ccc(NC(=O)/C(C#N)=C(\N)C(Cl)(Cl)Cl)nc1 was read as CF NFkB block inactive, KKLEB tox inactive, ABHD5 PLIN5 PPI inactive, TRPM1 prom inh inactive, HIF-2a block inactive and Peg3 prom inh-1 inactive.
Screening Clc1ccc(OCCCNCc2ccccc2)c(Br)c1 returned CF NFkB block inactive, KKLEB tox inactive, ABHD5 PLIN5 PPI inactive, TRPM1 prom inh inactive, HIF-2a block inactive and Peg3 prom inh-1 inactive.
`COc1cc(-c2nnc(NC(=O)CCS(=O)(=O)c3ccccc3)o2)cc(OC)c1OC` gave CF NFkB block inactive, KKLEB tox inactive, ABHD5 PLIN5 PPI inactive, TRPM1 prom inh inactive, HIF-2a block inactive and Peg3 prom inh-1 inactive.
Screening Cc1ccc(NS(=O)(=O)c2cc3c4c(cccc4c2)C(=O)NC3=O)cc1C returned CF NFkB block inactive, KKLEB tox inactive, ABHD5 PLIN5 PPI inactive, TRPM1 prom inh inactive, HIF-2a block 54.2, Peg3 prom inh-1 57.2, Peg3 prom inh-2 60.2, HIF-2a inh conf inactive and HIF-1a counter 102.0.
CCOC(=O)c1c(NC(C)=O)sc2c(OCC(O)CN(CC)CC)c(Br)ccc12 (stereo not given) was read as CF NFkB block inactive, KKLEB tox inactive, ABHD5 PLIN5 PPI inactive, TRPM1 prom inh inactive, HIF-2a block 78, Peg3 prom inh-1 86, Peg3 prom inh-2 98, HIF-2a inh conf inactive and HIF-1a counter 106.
`Cc1ccccc1Cn1c(C)nc2ccc([N+](=O)[O-])cc2c1=O` gave CF NFkB block inactive, KKLEB tox inactive, ABHD5 PLIN5 PPI inactive, TRPM1 prom inh inactive, HIF-2a block inactive and Peg3 prom inh-1 inactive.
Screening Cc1ccc2nc(NC(=O)CSCC(=O)OCC(=O)c3ccc(Br)cc3)sc2c1 returned CF NFkB block inactive, KKLEB tox inactive, ABHD5 PLIN5 PPI inactive, TRPM1 prom inh inactive, HIF-2a block 57, Peg3 prom inh-1 52, Peg3 prom inh-2 65, HIF-2a inh conf 51 and HIF-1a counter 86.
Screening O=c1c2ccccc2cnn1-c1nc2ccccc2[nH]1 returned CF NFkB block inactive, KKLEB tox -50.7, ABHD5 PLIN5 PPI inactive, TRPM1 prom inh 93.3, HIF-2a block 92.2, Peg3 prom inh-1 107.5, Peg3 prom inh-2 94.9, HIF-2a inh conf 94.5 and HIF-1a counter 98.6.
CCCCCCCNC(=O)C1(CC2CC(c3cccc(Br)c3)=NO2)CCNCC1 (stereo not given) was read as CF NFkB block inactive, KKLEB tox inactive, ABHD5 PLIN5 PPI inactive, TRPM1 prom inh 98.9, HIF-2a block inactive, Peg3 prom inh-1 99.2, Peg3 prom inh-2 98.9 and Mdm2 MdmX conf 102.7.
`O=c1c(Cl)c(N2CCCCC2)cnn1-c1nc2ccccc2[nH]1` gave CF NFkB block inactive, KKLEB tox -56.1, ABHD5 PLIN5 PPI inactive, TRPM1 prom inh 63.7, HIF-2a block 69.7, Peg3 prom inh-1 88.0, Peg3 prom inh-2 67.0, HIF-2a inh conf 79.3 and HIF-1a counter 85.7.
O=C(N/N=C/C(Br)=C/c1ccccc1)C1CC1 was read as CF NFkB block inactive, KKLEB tox inactive, ABHD5 PLIN5 PPI inactive, TRPM1 prom inh inactive, HIF-2a block inactive and Peg3 prom inh-1 inactive.
`CN(Cc1cccc(Cl)c1)C(=O)C1CCC(=O)N(C2CC2)C1` (stereo not given) gave CF NFkB block inactive, KKLEB tox inactive, ABHD5 PLIN5 PPI inactive, TRPM1 prom inh inactive, HIF-2a block inactive and Peg3 prom inh-1 inactive.
For C[C@@H](C(=O)Nc1ccc2c(c1)OCO2)n1c(=O)[nH]c2ccccc2c1=O the results were CF NFkB block inactive, KKLEB tox inactive, ABHD5 PLIN5 PPI inactive, TRPM1 prom inh inactive, HIF-2a block inactive and Peg3 prom inh-1 inactive.
Screening COc1cc(SC)ccc1C(=O)Nc1nc2ccccc2[nH]1 returned CF NFkB block inactive, KKLEB tox -96, ABHD5 PLIN5 PPI inactive, TRPM1 prom inh 97, HIF-2a block 96, Peg3 prom inh-1 109, Peg3 prom inh-2 96, HIF-2a inh conf 99 and HIF-1a counter 107.
`CCN(CC(=O)Nc1cc(Cl)ccc1Cl)C(=O)c1ccc(-n2cccn2)cc1` gave CF NFkB block inactive, KKLEB tox inactive, ABHD5 PLIN5 PPI inactive, TRPM1 prom inh inactive, HIF-2a block inactive and Peg3 prom inh-1 inactive.
Screening CS(=O)(=O)Nc1cccc(NC(=O)C2Cc3c(-c4ccccc4)ccnc3O2)c1 (stereo not given) returned CF NFkB block inactive, KKLEB tox inactive, ABHD5 PLIN5 PPI inactive, HIF-2a block 47, Peg3 prom inh-1 51, Peg3 prom inh-2 57, HIF-2a inh conf inactive and HIF-1a counter 85.
Screening CC1(c2ccccc2)NC(=O)N(CC(=O)N2CCN(S(=O)(=O)c3c(F)cccc3F)CC2)C1=O (stereo not given) returned CF NFkB block inactive, KKLEB tox inactive, ABHD5 PLIN5 PPI inactive, TRPM1 prom inh inactive, HIF-2a block inactive and Peg3 prom inh-1 inactive.
O=[N+]([O-])c1ccc(-n2nnnc2-c2ccccc2)cc1 was read as CF NFkB block inactive, KKLEB tox inactive, ABHD5 PLIN5 PPI inactive, TRPM1 prom inh inactive, HIF-2a block inactive and Peg3 prom inh-1 inactive.
`C[C@]12C=CC(=O)C=C1CCC1C3CC[C@](O)(C(=O)CO)[C@@]3(C)CC3OC312` (stereo not given in full) gave CF NFkB block inactive, KKLEB tox inactive, ABHD5 PLIN5 PPI inactive, TRPM1 prom inh inactive, HIF-2a block inactive and Peg3 prom inh-1 inactive.
For C(=N\Nc1nc2ccccc2[nH]1)/c1ccccn1 the results were CF NFkB block inactive, KKLEB tox inactive, ABHD5 PLIN5 PPI inactive, TRPM1 prom inh 83, HIF-2a block 73, Peg3 prom inh-1 86, Peg3 prom inh-2 76, HIF-2a inh conf inactive and HIF-1a counter inactive.
For COc1cccc(N2C(=O)CC(N3CCN(S(=O)(=O)c4ccccc4[N+](=O)[O-])CC3)C2=O)c1 (stereo not given) the results were CF NFkB block inactive, KKLEB tox inactive, ABHD5 PLIN5 PPI inactive, TRPM1 prom inh inactive, HIF-2a block inactive and Peg3 prom inh-1 inactive.

Source: PubChem
